Key:
Assay in all cases: PBM binding z-score (relative to random genomic background probes); higher = stronger binding; sequences stand for … in GC…GCGATTGACAGCGTAGAATGAAGG
[1] = test system: RARb homodimer (NR concentration 270 nM)
Procedure, shortened: (§1)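 Probes were double-stranded and carried 34-nt variable regions with direct-repeat seeds, single-nucleotide variants, half-site ablations and random human genomic background sequences, printed on custom Agilent 4×180K protein-binding microarrays. Arrays were incubated 1 h with ligand-free nuclear receptor dimers in PBS pH 7.4, 2% milk, 0.02% Triton X-100, 1 mM DTT, 0.2 mg/mL BSA and 0.4 mg/ml salmon testes DNA. Antibodies against each partner (one per run) detected binding, and scanned fluorescence was regression-normalized. Binding z-scores use the random background probes as reference.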

[2] = test system: RARg:RXRa (NR concentration 270 nM, RXRa partner concentration 90 nM)
Procedure, shortened: as §1

[3] = test system: RARg homodimer (NR concentration 270 nM)
Procedure, shortened: as §1

[4] = test system: RXRa DBDmut IVT, anti-RXR (DBD mutation: RXRa K156A/R161A, NR concentration 90 nM)
Procedure, shortened: as §1

[5] = test system: RXRa homodimer (NR concentration 180 nM)
Procedure, shortened: as §1

[6] = test system: THRa:RXRa (NR concentration 90 nM, RXRa partner concentration 90 nM)
Procedure, shortened: as §1

[7] = test system: THRa homodimer (NR concentration 90 nM)
Procedure, shortened: as §1

[8] = test system: VDR homodimer (NR concentration 270 nM)
Procedure, shortened: as §1

| Sequence | PBM binding z-score [1] | PBM binding z-score [2] | PBM binding z-score [3] | PBM binding z-score [4] | PBM binding z-score [5] | PBM binding z-score [6] | PBM binding z-score [7] | PBM binding z-score [8] |
| --- | --- | --- | --- | --- | --- | --- | --- | --- |
| TCGAGTAGGTTACCAATGGGGCATTCGGCTTTCT | 0.464 | 1.01 | 0.0889 | 0.423 | 0.335 | -0.119 | -0.584 | -0.411 |
| GCTGCTAGGGCAACTGATGGTCAGCTAAAGCTCG | 0.973 | 0.792 | 1.27 | -0.0325 | -0.494 | -0.0894 | -1.3 | -1.03 |
| CCTACTGGGCCAGAGGTCATTGATTCCAATGCTC | 4.02 | 4.51 | 3.89 | 1.52 | 4.88 | 3.22 | 1.09 | 3.61 |
| CCTATTAGTTGACCAAAAGGGCAACCGAAGCTCG | 3.11 | 2.31 | 1.84 | 0.787 | 1.09 | 0.99 | 0.0968 | 0.7 |
| TCTTGTAGATCAATATAGGTTAAGAAAGTGCGCT | 0.819 | 0.579 | 0.586 | 1.31 | 0.962 | 1.03 | -0.0282 | 0.0852 |
| CCGACTGGGGAATAAGGTTACCATAAGCCAGCCC | 1.02 | 0.435 | 0.223 | -0.297 | 0.812 | 2.03 | 1.18 | -0.0686 |
| GGAACGAGGGCATTCGAGCTGATAGCATGGCGAT | 0.164 | 0.737 | 1.2 | 2.72 | 0.444 | 0.7 | -0.936 | 1.53 |
| CGAACTTGGTCAGAACAGGACAGTGAAGGATGAT | 0.311 | 0.432 | 0.829 | -0.105 | 0.172 | 1.09 | -0.102 | -0.116 |
| AGAACGCGGGCACGCTGAGTTGATAGCAGAGTAG | -0.459 | 0.0245 | 0.351 | -0.368 | 0.141 | -0.476 | -1.01 | 0.0842 |
| TGTCAAAGTTCACAGGTAACGTAAGTATCCACAC | 4.22 | 5.7 | 5.98 | 3.69 | 5.48 | 2.53 | -0.165 | 3.53 |
| ACTAGCAGGCCAAGGATCACTCAAGATTAGTCCG | -0.025 | 0.215 | 0.422 | -0.378 | 0.137 | -0.0655 | -0.556 | -0.55 |
| CGAACTAGGTCAGAACAGGACTGTGAAGGATGAT | 1.6 | 2.33 | 2.99 | 0.646 | 1.19 | 1.97 | -0.0804 | -0.341 |
| AGAATGAGGTTACCAAAGATCAGGTAAACGCTTG | 0.973 | 2.09 | 1.47 | 0.793 | 2.75 | 2.98 | 1.22 | 0.168 |
| GCTGCTAGGTCAGGTTGGACAGCTAACGGGTACG | 2.35 | 2.56 | 3.42 | 0.208 | 1.06 | 1.69 | 0.46 | 0.386 |
| CCGACTGGGGCATAAGATTACCATAAGCCAGCCC | -0.156 | -0.0949 | 0.359 | -0.222 | -0.0512 | -0.577 | -0.917 | -0.442 |
| TCTTGTAGGTCAGCAGGTTAAGAAAGCTGGCCAA | 3.05 | 4.48 | 4.43 | 0.785 | 3.23 | 1.97 | -0.325 | 0.0594 |
| CTAACAAGGTGAACAAGGTCGTTGATTACTATTC | 1.94 | 1.79 | 1.76 | 1.6 | 1.84 | 3.24 | 1.84 | 2.19 |

| Sequence | PBM binding z-score [1] | PBM binding z-score [2] | PBM binding z-score [3] | PBM binding z-score [4] | PBM binding z-score [5] | PBM binding z-score [6] | PBM binding z-score [7] | PBM binding z-score [8] |
| --- | --- | --- | --- | --- | --- | --- | --- | --- |
| CCTACTTGGCCAAAGGTCATTGATTCCAATGCTC | 4.5 | 5.37 | 4.64 | 2.06 | 6.05 | 3.3 | 1.25 | 2.51 |
| CGAACGAGGGCTTGAGTTGATAGCAAATGCCGAT | -0.757 | -0.238 | -0.288 | 0.344 | -0.152 | -0.359 | -0.618 | -0.163 |
| CCTACTGGGCCAAATAGGTCATTGATGCCGATAA | 2.48 | 2.17 | 2.25 | -0.057 | 2.2 | 1.67 | -0.13 | 0.916 |
| TAGCCTAGGGCAGATCGGGCCAGTATACGCTATA | -0.161 | 0.171 | 0.578 | -1.17 | -0.16 | 2.16 | -1.07 | -0.532 |
| TCAGACAGGTGAAGGTAAGTCAGGTACGCAGTCG | 1.09 | 0.505 | 0.581 | 1.17 | 0.716 | 0.959 | 0.538 | 0.0228 |
| TCATACAGGTAAACAGGTGAAAGTCCGTAAGTTA | 1.16 | 0.793 | 0.447 | 1.62 | 1.12 | 1.05 | 0.697 | 0.33 |
| CCTATTAGTTGACCATAAGGGCAACCCAAGCTCG | 2.32 | 1.44 | 1.19 | 0.764 | 0.835 | 2.07 | 1.53 | 1.28 |
| AGAACGAGGGCAATGAGTTGATCGCACGGGTGGC | 0.965 | 0.967 | 1.42 | 2.25 | 0.774 | 1.14 | -0.233 | 3.08 |
| GCTATTAGTTGAAAAGGCAACCGAATGATTCTCG | -0.358 | 0.0252 | 0.283 | 0.693 | 0.0743 | -0.197 | -0.317 | 0.154 |
| CGAACGAGGGCATGAGTTTATAGCAAATGCCGAT | 1.15 | 1.31 | 1.81 | 3.01 | 1.07 | 1.42 | 0.067 | 4.17 |
| TCGAGTAGGTTAGTCGGGGCATGCAGCCAACATA | 0.498 | -0.0315 | -0.00519 | 0.0884 | 0.113 | 0.978 | -0.26 | -0.157 |
| TATATTAGTTGATTAGGGCAACCGAAACAGCGGA | 0.779 | 0.789 | 1.19 | 0.252 | 0.43 | 0.944 | 0.495 | 0.982 |
| CAAACTAGGCCAAGAGGTCAAAGTCCGCTTCCCG | 4.79 | 5.84 | 5.21 | 2.07 | 6.52 | 3.75 | 1.81 | 3.94 |
| CAAACTAGGTCACCGAGGTCAAAGTCCGTGCGTA | 5.47 | 6.99 | 7.18 | 3.46 | 7.09 | 4.93 | 4.37 | 7.68 |
| GCATATAGGTAATACAAGGTGAAAGCCCGATTGT | 0.51 | 0.492 | 0.56 | 0.379 | 0.681 | 4.09 | 0.763 | -0.285 |
| CCTCGGAGGACAGAAGGTCAGAGCGGTCCGCTTT | 3.61 | 3.59 | 3.6 | 0.0416 | 1.82 | 2.35 | -0.136 | 0.0325 |
| CAAACTAGGACACAGAGGTCAAAGTCCGTGCGTA | 4.68 | 5.54 | 5.17 | 2.31 | 6.42 | 4.36 | 2.5 | 5.25 |
